The text below walks through data of the supplement of paper PMC10646978.

What all share (details): modulator concentration 10 µM
Assay [1] has as its system RAW-Dual (murine macrophage reporter line). The experiment in a line: NF-kB reporter (SEAP) activity fold change vs agonist alone; higher = enhanced NF-kB activity. The essentials:
(§1)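 RAW-Dual murine macrophage reporter cells were seeded at 50 000 per well in 384-well plates and pre-incubated 1 hour at 37 °C with compound pin-transferred to 10 μM final. After 1 hour, a PRR agonist was added and cells incubated overnight. Supernatant NF-κB (SEAP, QUANTI-Blue, 620 nm absorbance) and IRF (Lucia luciferase, QUANTI-Luc, luminescence) signals were divided by the mean agonist-only control on the same plate to give fold change. Two replicate plates were averaged, with errors by propagation.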

The test system is the same in assay [2]. Briefly: IRF reporter (Lucia luciferase) activity fold change vs agonist alone; higher = enhanced IRF activity. A digest of the protocol: as §1
Assay [3] shares this test system. Briefly: viability score (confluency relative to resting cells, overnight) (fraction); higher = more viable, active = viable (0.7 or more). The essentials: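 Two confluency masks, generated with IncuCyte software over all imaged wells, were applied to IncuCyte images of RAW-Dual macrophages. The cells, in 384-well plates, had been exposed overnight to 10 μM final compound. The viability score is confluency as a fraction of resting cells, and a compound met the cutoff only with both masks above 70% of resting cells.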

The mark [4] stands for this setting: agonist: CpG ODN 1826 0.5 ug/mL.

± gives the standard deviation.

With `CCN(CC)c1ccc(C=NNC(=O)c2ccccc2I)c(O)c1`, the NF-kB reporter stood at 1.35 ± 0.13 in assay [1] (setting [4]), 0.997 ± 0.069 in assay [1] (agonist: LPS 0.1 ug/mL) and 1.26 ± 0.076 in assay [1] (agonist: MPLA […]). Also, the IRF reporter in assay [2] (agonist: 3'3'-cGAMP 10 ug/mL) was determined as 0.436 ± 0.036; in assay [2] (agonist: LPS 0.1 ug/mL), 1.08 ± 0.11; in assay [2] (agonist: MPLA […]) it was 1.09 ± 0.13. In assay [3], the viability score is 0.926 (active).

As for `COc1ccc(N(CC(=O)Nc2ccccc2C(F)(F)F)S(C)(=O)=O)cc1`, the results for the NF-kB reporter in assay [1] (setting [4]), in assay [1] (agonist: LPS 0.1 ug/mL) and in assay [1] (agonist: MPLA […]) were 0.711 ± 0.14, 0.672 ± 0.27 and 0.795 ± 0.17, respectively. Further, the IRF reporter in assay [2] (agonist: 3'3'-cGAMP 10 ug/mL) was 0.723 ± 0.074; in assay [2] (agonist: LPS 0.1 ug/mL), 1.03 ± 0.14; in assay [2] (agonist: MPLA […]), 0.962 ± 0.13. For the same molecule, the viability score in assay [3] is 0.992 (active).

For `O=C(CCC1CCCC1)Nc1cccc(Cl)c1`, the figures for the NF-kB reporter in assay [1] (setting [4]), in assay [1] (agonist: LPS 0.1 ug/mL) and in assay [1] (agonist: MPLA […]) were 0.771 ± 0.061, 0.906 ± 0.1 and 1.15 ± 0.1, respectively. For the same molecule, the IRF reporter stood at 0.943 ± 0.046 in assay [2] (agonist: 3'3'-cGAMP 10 ug/mL), 1.63 ± 0.11 in assay [2] (agonist: LPS 0.1 ug/mL) and 1.87 ± 0.16 in assay [2] (agonist: MPLA […]). Further, the viability score in assay [3] is 1 (active).

Consider `CCOC(=O)c1ccc2nc(NC(=O)c3ccco3)sc2c1`, for which the NF-kB reporter was found to be 0.971 ± 0.079 in assay [1] (setting [4]), 0.876 ± 0.064 in assay [1] (agonist: LPS 0.1 ug/mL) and 1.13 ± 0.14 in assay [1] (agonist: MPLA […]). For the same molecule, the IRF reporter in assay [2] (agonist: 3'3'-cGAMP 10 ug/mL) was 0.996 ± 0.051; in assay [2] (agonist: LPS 0.1 ug/mL) it was 1.35 ± 0.19; in assay [2] (agonist: MPLA […]), 1.58 ± 0.3. For the same molecule, the viability score in assay [3] is 1.01 (active).

As to `Oc1ccc(Cl)cc1-c1nc2ccccc2s1`, the NF-kB reporter was 1.01 ± 0.084 in assay [1] (setting [4]), 0.944 ± 0.087 in assay [1] (agonist: LPS 0.1 ug/mL) and 0.967 ± 0.091 in assay [1] (agonist: MPLA […]). Further, the IRF reporter was determined as 1.09 ± 0.035 in assay [2] (agonist: 3'3'-cGAMP 10 ug/mL), 1.29 ± 0.16 in assay [2] (agonist: LPS 0.1 ug/mL) and 1.58 ± 0.23 in assay [2] (agonist: MPLA […]). The viability score in assay [3] was 1.02 (active).

For `COc1ccc(-c2cc(CNC(=O)c3c(F)cccc3F)no2)cc1`, the NF-kB reporter worked out at 0.713 ± 0.041 in assay [1] (setting [4]), 0.742 ± 0.11 in assay [1] (agonist: LPS 0.1 ug/mL) and 0.744 ± 0.042 in assay [1] (agonist: MPLA […]). Further, the values for the IRF reporter in assay [2] (agonist: 3'3'-cGAMP 10 ug/mL), in assay [2] (agonist: LPS 0.1 ug/mL) and in assay [2] (agonist: MPLA […]) were 0.878 ± 0.081, 1.4 ± 0.22 and 1.72 ± 0.45, respectively. Besides, in assay [3], the viability score is 0.947 (active).

Regarding `CCCCCCOc1ccc(N2C(=O)CC(SC(=Nc3ccccc3)Nc3ccccc3)C2=O)cc1` (configuration not stated), the NF-kB reporter came out at 0.968 ± 0.08 in assay [1] (setting [4]), 1.07 ± 0.073 in assay [1] (agonist: LPS 0.1 ug/mL) and 0.856 ± 0.05 in assay [1] (agonist: MPLA […]). Further, the IRF reporter in assay [2] (agonist: 3'3'-cGAMP 10 ug/mL) was found to be 0.937 ± 0.036; in assay [2] (agonist: LPS 0.1 ug/mL), 1.45 ± 0.092; in assay [2] (agonist: MPLA […]) it was 1.23 ± 0.25. Further, the viability score in assay [3] was 0.996 (active).

Take `O=C1NC(=O)C(=Cc2ccc(F)cc2)S1`: the NF-kB reporter in assay [1] (setting [4]) amounted to 0.667 ± 0.052; in assay [1] (agonist: LPS 0.1 ug/mL), 0.951 ± 0.062; in assay [1] (agonist: MPLA […]), 0.91 ± 0.032. Also, the IRF reporter in assay [2] (agonist: 3'3'-cGAMP 10 ug/mL) is 0.773 ± 0.16; in assay [2] (agonist: LPS 0.1 ug/mL), 1.02 ± 0.089; in assay [2] (agonist: MPLA […]), 1.02 ± 0.16. Besides, the viability score in assay [3] was 0.988 (active).

`CCOC(=O)c1cnn(CCOc2ccccc2)c1N`: the NF-kB reporter in assay [1] (setting [4]) is 1.05 ± 0.081; in assay [1] (agonist: LPS 0.1 ug/mL), 0.851 ± 0.079; in assay [1] (agonist: MPLA […]), 1.02 ± 0.11. Moreover, the IRF reporter is 0.975 ± 0.052 in assay [2] (agonist: 3'3'-cGAMP 10 ug/mL), 1.22 ± 0.13 in assay [2] (agonist: LPS 0.1 ug/mL) and 1.31 ± 0.2 in assay [2] (agonist: MPLA […]). Also, the viability score in assay [3] is 1 (active).

For the molecule `Br.CC(=O)c1cccc(Nc2nc(-c3c(C)nc4cc(C)ccn34)cs2)c1`, the NF-kB reporter was 0.774 ± 0.051 in assay [1] (setting [4]), 1.16 ± 0.087 in assay [1] (agonist: LPS 0.1 ug/mL) and 1.62 ± 0.095 in assay [1] (agonist: MPLA […]). The IRF reporter in assay [2] (agonist: 3'3'-cGAMP 10 ug/mL) came out at 0.691 ± 0.13; in assay [2] (agonist: LPS 0.1 ug/mL), 1.17 ± 0.06; in assay [2] (agonist: MPLA […]), 2.65 ± 0.53. The viability score in assay [3] was 0.25 (inactive).

As for `Cc1cc(C)nc(NC#N)n1`, the NF-kB reporter in assay [1] (setting [4]) turned out to be 0.919 ± 0.072; in assay [1] (agonist: LPS 0.1 ug/mL) it was 0.966 ± 0.11; in assay [1] (agonist: MPLA […]), 0.971 ± 0.061. The figures for the IRF reporter in assay [2] (agonist: 3'3'-cGAMP 10 ug/mL), in assay [2] (agonist: LPS 0.1 ug/mL) and in assay [2] (agonist: MPLA […]) were 0.776 ± 0.1, 1.02 ± 0.13 and 1.18 ± 0.2, respectively. Also, in assay [3], the viability score was 0.998 (active).

As to `CN1C(=O)C(=Cc2cccc3ccccc23)SC1=S`, the results for the NF-kB reporter in assay [1] (setting [4]), in assay [1] (agonist: LPS 0.1 ug/mL) and in assay [1] (agonist: MPLA […]) were 0.909 ± 0.21, 1.04 ± 0.088 and 0.949 ± 0.073, respectively. In addition, the results for the IRF reporter in assay [2] (agonist: 3'3'-cGAMP 10 ug/mL), in assay [2] (agonist: LPS 0.1 ug/mL) and in assay [2] (agonist: MPLA […]) were 0.939 ± 0.024, 1.26 ± 0.22 and 1.33 ± 0.15, respectively. The viability score in assay [3] is 0.998 (active).

Take `CCN(CC)c1ccc(C=NN2C(=O)c3ccccc3C2=O)cc1`: the values for the NF-kB reporter in assay [1] (setting [4]), in assay [1] (agonist: LPS 0.1 ug/mL) and in assay [1] (agonist: MPLA […]) were 1.05 ± 0.088, 1.08 ± 0.07 and 1.01 ± 0.061, respectively. Moreover, the IRF reporter in assay [2] (agonist: 3'3'-cGAMP 10 ug/mL) came out at 0.827 ± 0.04; in assay [2] (agonist: LPS 0.1 ug/mL), 1.05 ± 0.1; in assay [2] (agonist: MPLA […]), 1.11 ± 0.15. Moreover, the viability score in assay [3] was 0.994 (active).

`Cc1ccc(NS(=O)(=O)c2cc3c4c(cccc4c2)C(=O)NC3=O)cc1C`: the NF-kB reporter in assay [1] (setting [4]) turned out to be 0.535 ± 0.034; in assay [1] (agonist: LPS 0.1 ug/mL), 0.381 ± 0.03; in assay [1] (agonist: MPLA […]) it was 0.875 ± 0.025. Moreover, the IRF reporter is 0.532 ± 0.033 in assay [2] (agonist: 3'3'-cGAMP 10 ug/mL), 0.908 ± 0.092 in assay [2] (agonist: LPS 0.1 ug/mL) and 0.815 ± 0.14 in assay [2] (agonist: MPLA […]). For the same molecule, the viability score in assay [3] was 0.802 (active).

As to `CC(=O)NC(Cc1c[nH]c2ccccc12)C(=O)O` (configuration not stated), the values for the NF-kB reporter in assay [1] (setting [4]), in assay [1] (agonist: LPS 0.1 ug/mL) and in assay [1] (agonist: MPLA […]) were 1.09 ± 0.27, 1.09 ± 0.083 and 0.978 ± 0.063, respectively. Further, the IRF reporter in assay [2] (agonist: 3'3'-cGAMP 10 ug/mL) worked out at 0.969 ± 0.042; in assay [2] (agonist: LPS 0.1 ug/mL), 1.33 ± 0.14; in assay [2] (agonist: MPLA […]), 1.3 ± 0.13. For the same molecule, in assay [3], the viability score was 0.995 (active).

Take `O=c1[nH]nc(Br)c(=O)[nH]1`: the NF-kB reporter in assay [1] (setting [4]) worked out at 1.04 ± 0.082; in assay [1] (agonist: LPS 0.1 ug/mL) it was 1.1 ± 0.09; in assay [1] (agonist: MPLA […]), 0.969 ± 0.04. Further, the IRF reporter is 0.993 ± 0.11 in assay [2] (agonist: 3'3'-cGAMP 10 ug/mL), 1.03 ± 0.057 in assay [2] (agonist: LPS 0.1 ug/mL) and 1.02 ± 0.086 in assay [2] (agonist: MPLA […]). Besides, in assay [3], the viability score was 0.992 (active).
